Vaccinia Venus – qHTS for Stage-Specific Inhibitors of Vaccinia Orthopoxvirus: Venus Reporter Primary qHTS; Vaccinia virus Venus reporter expression, fluorescence; Potency, µM (top dose mostly 36.5 µM), inactives show top-dose activity change, negative = inhibition, most hits filed as inhibitors; actives 0.46% (n = 330,000); calls by dose curve; tested in A549 cells; also: potency is read from the fitted curve at half-maximal effect; nearly all actives have a fitted effect of over 30% in size
FMDV antiviral – High Throughput Screening for Foot and Mouth Disease Virus Antivirals; FMDV antiviral cell-based qHTS; Potency, µM (doses to about 57.9 µM), without a hit: at the highest dose activity change, negative = inhibition, hits mostly inhibitors; actives 1.2% (n = 410,000); calls by dose curve; tested in HEK293T cells; also: read-out not given here; potency is read from the fitted curve at half-maximal effect; nearly all actives have a fitted effect of over 45% in size
HCMV inh – qHTS Assay for inhibitors of the human cytomegalovirus (HCMV). HFF cells, HCMV-luciferase reporter, 72 h; hits give low values. activity change, negative = inhibition, % at 57.5 µM. actives 4.5% (n = 410,000); in the data active = activity change below about -60%; inconclusive = no clear call, values can overlap the other calls; inactive = above about -39%
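Two-dose cell screen: HFF monolayers treated with compounds and infected with luciferase-expressing HCMV at 1 PFU/cell, 72 h at 37C, then lysed for luciferase measurement.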
VACV mCherry inh – qHTS for Stage-Specific Inhibitors of Vaccinia Orthopoxvirus: mCherry Reporter Primary qHTS; actives 0.63% (n = 310,000); Potency, µM (highest dose often 36.5 µM), without a hit: top-dose activity change, negative = inhibition, usual class: inhibitors; Vaccinia virus mCherry reporter infection, fluorescence; AID 720579, 2013; calls by dose curve; tested in A549 cells; also: potency is read from the fitted curve at half-maximal effect; nearly all actives have a fitted effect of over 35% in size
HCV inhibitor – qHTS Assay for Inhibitors of Hepatitis C Virus (HCV); Potency, µM (top dose mostly 41.8 µM), for inactives: at the highest dose activity change, negative = inhibition, hits mostly inhibitors; actives 3.4% (n = 340,000); Huh7.5.1 HCVcc-Cre infection, luciferase reporter, 44 h; AID 651820, 2012; active = well fitted inhibition curve with a large enough effect; inconclusive = small, poorly fitted or top-dose-only effect, or another doubt; inactive = no such curve, though single readings can be large or run the other way; also: potency is read from the fitted curve at half-maximal effect
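Luciferase read-out (15 sec integration) after a 15 min room-temperature substrate step quantifies HCVcc-Cre infection. Cells, 1,000 per well, had compound added 4 h post-plating, then virus at ~0.5 moi, and were cultured 44 h.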
* hit, by the source's call; [ ] = remark or other dose. Sampled rows, rich in hits. Any-hit rate of the full collection: about 7.3%. % is scaled to controls: 0 for no effect and ±100 for the full control effect.

For OCC1(Cc2ccccc2)CCN(Cc2cnc(-c3cccc4ccccc34)nc2)CC1 the results were Vaccinia Venus -17%, FMDV antiviral inconclusive, HCMV inh 13, VACV mCherry inh inactive and HCV inhibitor -25%.
Screening CC(C)(C)c1nn(-c2ccccc2)c2[nH]c(=O)c(C=O)cc12 returned FMDV antiviral -23%, HCMV inh -28 and HCV inhibitor inconclusive.
Screening COc1ccc2nc(C(F)(F)Cl)c(C#N)c(N)c2c1 returned FMDV antiviral 21%, HCMV inh -88* and HCV inhibitor 5%.
Screening Cc1ccc(S(=O)(=O)N2Cc3ccccc3CC2C(N)=O)cc1 (centres undefined) returned Vaccinia Venus -8%, FMDV antiviral 0%, HCMV inh -4 and VACV mCherry inh -5%.
`COc1cc2c(NC3CCN(C)CC3)nc(N3CCCCC3)nc2cc1OCCCN(C)C` gave Vaccinia Venus 10µM* and VACV mCherry inh inconclusive.
For CCN(CC)C(=O)c1nn(-c2ccccc2)c2c1C1CCC2(C)C1(C)C (centres undefined) the results were Vaccinia Venus -11%, FMDV antiviral -24%, HCMV inh -95*, VACV mCherry inh -4% and HCV inhibitor 13µM*.
`CC(=O)c1c(C(C)=O)c(C)n(-c2cccc([N+](=O)[O-])c2)c1C` gave Vaccinia Venus -26%, FMDV antiviral -14%, HCMV inh -15, VACV mCherry inh inactive and HCV inhibitor -8%.
`COCCn1c(C)cc(C(=O)COC(=O)c2ccc(S(=O)(=O)N(C)C)cc2)c1C` gave Vaccinia Venus -8%, FMDV antiviral -16%, HCMV inh -88*, VACV mCherry inh -17% and HCV inhibitor -2%.
`COc1ccc(C2=Nn3c(nnc3-c3ccccc3OC)SC2)cc1OC` gave Vaccinia Venus -31%, FMDV antiviral -19%, HCMV inh -97*, VACV mCherry inh inconclusive and HCV inhibitor inconclusive.
Screening COc1ccc2cc(Br)ccc2c1CC(=O)NC(C)C returned Vaccinia Venus -4%, FMDV antiviral -24%, HCMV inh inconclusive, VACV mCherry inh -9% and HCV inhibitor 4%.
COc1ccc(Cl)cc1NC1=NCC(C)S1 (centres undefined) was read as FMDV antiviral -3%, HCMV inh 2 and HCV inhibitor 11µM*.
`CC[n+]1c(/C=C/c2ccc(OC)c(OC)c2)ccc2ccccc21` gave FMDV antiviral 76%, HCMV inh 47 and HCV inhibitor 2%.
For CC1(c2nnnn2-c2ccc3c(c2)OCCO3)CCC(=O)N1CCc1c[nH]c2ccccc12 (centres undefined) the results were Vaccinia Venus -1%, FMDV antiviral -14%, HCMV inh 19 and VACV mCherry inh -5%.
Screening COc1ccc(-c2cn(-c3ccc(C)c(C)c3)c(=S)[nH]2)cc1OC returned Vaccinia Venus -10%, FMDV antiviral inconclusive, HCMV inh inconclusive, VACV mCherry inh -2% and HCV inhibitor inconclusive.
For O=C(OCc1ccc(C(=O)c2ccccc2)cc1)c1cccc(-c2nnc(-c3ccccc3)o2)c1 the results were FMDV antiviral 61%, HCMV inh inconclusive and HCV inhibitor 14µM*.
N#CC1(Nc2ccc3ccccc3c2)CCCC1 was read as Vaccinia Venus 11%, FMDV antiviral 3%, HCMV inh 9, VACV mCherry inh inconclusive and HCV inhibitor -5%.
CN(Cc1ccccc1)C(=O)c1ccc(NC(=O)Cc2ccc(NC(=O)C3CCCN(C(=O)C4CCCC4)C3)cc2)cc1 (centres undefined) was read as Vaccinia Venus -8%, FMDV antiviral -22%, HCMV inh -13, VACV mCherry inh -25% and HCV inhibitor inconclusive.
NS(=O)(=O)c1ccc(CCNC(=O)c2ccc([N+](=O)[O-])s2)cc1 was read as Vaccinia Venus inconclusive, FMDV antiviral 0%, HCMV inh -100*, VACV mCherry inh 11µM* and HCV inhibitor inconclusive.
`O=C(c1ccc(N2CCN(C(=O)c3ccc(F)c(F)c3)CC2)cc1)c1cccc(F)c1` gave FMDV antiviral 0%, HCMV inh -72* and HCV inhibitor inconclusive.
CC(C)N1C(=O)/C(=C\c2nc3ccccc3c(=O)[nH]2)c2ccccc21 was read as Vaccinia Venus -6%, FMDV antiviral 40µM*, HCMV inh 77, VACV mCherry inh -11% and HCV inhibitor inconclusive.
For CNc1sc(C(=O)c2ccccc2F)c(N)c1-c1nc2ccccc2s1 the results were FMDV antiviral 11%, HCMV inh 33 and HCV inhibitor 13µM*.
For CN1C(C(=O)c2ccccc2)=C(N)c2ccccc2S1(=O)=O the results were Vaccinia Venus -11%, FMDV antiviral 11%, HCMV inh 65, VACV mCherry inh -4% and HCV inhibitor 4%.
Screening C=CCn1c(COc2ccccc2)nc2ccccc21 returned Vaccinia Venus -6%, FMDV antiviral 1%, HCMV inh -19, VACV mCherry inh -2% and HCV inhibitor 10%.
COc1cc2nc(N3CCN(C)CC3)nc(NC3CCN(C)CC3)c2cc1OC was read as Vaccinia Venus -30% and VACV mCherry inh -15%.
`CO[C@H]1[C@H](NC(=O)c2ccsc2)c2ccccc2C12CCN(Cc1cc3ccccc3o1)CC2` gave Vaccinia Venus -14%, FMDV antiviral inconclusive and VACV mCherry inh -21%.
For COc1cc(/C=C/C(=O)c2ccc(F)cc2)cc(OC)c1OC the results were Vaccinia Venus -9%, FMDV antiviral 25µM*, HCMV inh -112*, VACV mCherry inh 0% and HCV inhibitor inconclusive.
`Cc1cccc(NC(=O)c2c(F)c(F)c(F)c(F)c2F)c1` gave Vaccinia Venus -9%, FMDV antiviral 8%, HCMV inh -17, VACV mCherry inh -4% and HCV inhibitor inconclusive.
`CCC(Sc1nnc(C)n2c1cc1sccc12)C(=O)Nc1ccccc1F` (centres undefined) gave Vaccinia Venus -4%, FMDV antiviral -27%, HCMV inh -64* and VACV mCherry inh -14%.
CCOC(=O)C(NC(=O)c1cccc(Cl)c1)(OCc1ccccc1)C(F)(F)F (centres undefined) was read as Vaccinia Venus -14%, FMDV antiviral -7%, HCMV inh -62*, VACV mCherry inh -8% and HCV inhibitor -12%.
`COc1ccc2[nH]c3c(C)c4ccncc4c(C)c3c2c1` gave Vaccinia Venus 10µM*, FMDV antiviral inconclusive, HCMV inh -77*, VACV mCherry inh 7.1µM* and HCV inhibitor 2.2µM*.

Assay outcomes deposited in PubChem by National Center for Advancing Translational Sciences (NCATS).
